# Test results taken from publication PMC5540273 (PLoS ONE, 2017).
# How the values were obtained:
# Conditions in all cases: concentration: 1 μM, replicates: in singlicate; n = 1
# HIPK3 = system: HIPK3
# HIPK4 = system: HIPK4
# HPK1 = system: HPK1
# HUNK = system: HUNK
# ICK = system: ICK
# IGF1R = system: IGF1R
# IKK-alpha = system: T1, IKK-alpha
# T1 construct: gene CHUK
# IKK-beta = system: T2, IKK-beta
# T2 construct: gene IKBKB
# IKK-epsilon = system: T3, IKK-epsilon
# T3 construct: gene IKBKE
# INSRR = system: INSRR
# 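Note: KINOMEscan kinase panel screen.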
Structure (SMILES),%Inh (HIPK3) [%],%Inh (HIPK4) [%],%Inh (HPK1) [%],%Inh (HUNK) [%],%Inh (ICK) [%],%Inh (IGF1R) [%],%Inh (IKK-alpha) [%],%Inh (IKK-beta) [%],%Inh (IKK-epsilon) [%],%Inh (INSRR) [%]
COc1cc2ncn(-c3cc(OCc4ccncc4Br)c(C(N)=O)s3)c2cc1OC [GW854278],15,32,0,0,5,0,6,3,0,7
O=C(NCc1cccs1)c1cc(C(=O)c2c(Cl)cccc2Cl)c[nH]1 [GW823670],0,0,37,31,0,1,0,0,3,0
COc1ccc(-n2cnc3c(N)ncnc32)cc1 [SKF-97236],12,29,5,0,0,19,0,19,3,2
O=C(Nc1ccc2c(c1)OCO2)NC1CCN(c2ccnc(NCc3ccc(F)cc3)n2)CC1 [GSK1379859],9,0,29,1,0,0,0,0,11,0
COc1cc2ncn(-c3cc(OCc4ccc(S(C)(=O)=O)cc4)c(C(N)=O)s3)c2cc1OC [GW869979],2,26,10,2,19,6,0,7,25,0
Cl.c1ccc(Cn2cnc3cc(Nc4ncnc5ccccc45)ccc32)cc1 [GW272142],8,0,36,5,0,34,0,12,17,36
COc1cc2nccc(Nc3cccc(Oc4ccccc4)c3)c2cc1OC.Cl [GW284543],0,21,2,15,0,14,0,0,0,0
COC(=O)c1c(-c2ccccc2)c2cc(C)ccc2c(=O)n1Cc1ccccc1,0,0,0,0,0,5,0,0,0,1
CCn1c(-c2ccoc2)nc2cnccc21 [SB-733887],20,0,35,0,14,0,30,29,60,0
Cc1c(Cn2c(C)nn3c(=O)cc(N4CCO[C@H](C)C4)nc23)cccc1C(F)(F)F [GSK2373690],30,0,24,4,1,41,0,3,0,14
O=C(Nc1n[nH]c2nc(-c3ccccc3)c(Cl)cc12)C1CC1 [SB-734909],33,0,11,20,29,0,43,56,0,8
CCc1nc(-c2cccc(C)c2)c(-c2ccncc2)s1,0,0,8,0,0,0,0,0,0,0
COc1ccc(CNC(=O)NC2CCN(c3ccnc(Nc4ccc(F)cc4)n3)C2)cc1 (stereo not shown) [GSK1379706],30,8,49,0,0,13,3,0,30,0
OCCCNc1nccc(-c2c(-c3cccc(C(F)(F)F)c3)nn3cc(C(F)(F)F)ccc23)n1 [GW630813],0,0,27,9,0,8,0,0,14,0
Nc1ncnc2c1ncn2-c1ccc(Cl)cc1 [AH2635],0,0,27,19,0,0,0,0,30,0
C[C@@H]1CC[C@H](C(=O)NC2CCCCC2)CN1c1cc(-c2ccc3c(N)n[nH]c3c2)nc(N)n1 [GSK2291363],14,0,50,0,18,30,0,0,25,0
COc1cc2nccc(Nc3ccc(OCc4ccc(NC(C)=O)cc4)cc3)c2cc1OC.Cl [GW440135],0,0,36,21,0,0,10,0,3,8

Structure (SMILES),%Inh (HIPK3) [%],%Inh (HIPK4) [%],%Inh (HPK1) [%],%Inh (HUNK) [%],%Inh (ICK) [%],%Inh (IGF1R) [%],%Inh (IKK-alpha) [%],%Inh (IKK-beta) [%],%Inh (IKK-epsilon) [%],%Inh (INSRR) [%]
Cc1nc(N(C)[C@H]2CN(C(=O)CC#N)CC[C@H]2C)c2cc[nH]c2n1,9,0,0,0,0,0,0,5,0,0
Nc1n[nH]c2nnc(-c3ccccc3)c(-c3ccccc3)c12 [GW554060],68,0,27,5,0,0,28,0,0,0
CN1C(=O)C(Nc2ccccc2)=C(c2ccccc2)C1=O [SB-300079],0,0,0,67,0,0,11,0,0,0
COc1cccc(C2=C(N(C)c3ccccc3)C(=O)NC2=O)c1 [SB-334865],25,0,53,9,0,12,0,14,3,0
O=C(NCCNc1ccnc(Nc2ccc(F)cc2)n1)Nc1ccc2c(c1)OCO2 [GSK1379882],9,0,37,1,0,0,3,7,14,0
COc1cccc(C2=C(Nc3cccc(C(=O)O)c3)C(=O)NC2=O)c1 [SB-390770],1,7,5,20,0,8,0,6,0,19
Nc1nccc2scc(-c3ccc4c(c3)CCN4C(=O)Cc3ccccc3)c12 [GSK2576924],11,0,18,0,0,1,0,0,12,0
COc1ccc(Nc2nccc(N3CCC(NS(=O)(=O)c4ccc(NC(C)=O)cc4)C3)n2)cc1 (stereo not shown) [GSK1379729],14,12,64,0,13,22,12,6,12,21
Nc1n[nH]c2ncc(-c3ccccc3)cc12 [SB-517081],12,0,44,13,0,18,27,65,13,0
COc1cc2ncn(-c3cc(OCc4ccncc4)c(C(N)=O)s3)c2cc1OC [GSK336313],21,0,21,0,4,0,0,0,26,99.3
Cc1cccc(-c2cc(-c3c[nH]nc3-c3ccccn3)ccn2)c1 [GW679395],13,0,32,10,9,0,4,25,21,0
COC(=O)c1c(-c2ccccc2)c2cc(Br)ccc2c(=O)n1Cc1ccc(NC(=O)CCC(=O)O)cc1,0,0,0,0,14,0,0,0,0,13
CCC(=O)c1c(-c2ccccc2)c2cc(Cl)ccc2c(=O)n1Cc1cc(C(=O)NC2CC2)n(C)n1,2,1,0,0,4,0,5,10,0,0
COc1cccc(-n2cnc3c(N)ncnc32)c1 [SKF-97416],26,13,0,16,34,0,50,32,0,5
Fc1cccc(CSc2nnc(-c3ccc4c(c3)CCO4)o2)c1,6,0,0,0,0,13,14,10,20,0
Cc1ccccc1COc1cc(-n2cnc3cc(Cl)ccc32)sc1C(N)=O [GW813349],12,21,62,18,0,9,0,0,62,23
CCS(=O)(=O)c1ccc(OC)c(Nc2ncc(-c3ccc(F)cc3)o2)c1.Cl [GW591947],37,0,17,22,0,20,0,1,0,0
